{"source": "PubChem BioAssay (NCI)", "note": "Several values for one entry are separate records, joined by “and”; a condition that tells them apart may be missing. Equal entries are not always repeated. About 83,000 compounds went through this panel and 20% of them were active in at least one assay; those are over-represented in the sample as a whole.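 Activity criterion: percent growth below 10, measured after cells in 96-well plates were exposed to a single compound concentration for 48 hours.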 A number with no mark means an inactive call.", "data": [{"system": "SN12C renal", "assay": "NCI-60 one-dose screen, 48 h (100 = growth as untreated, 0 = no growth, -100 = all killed)", "settings": "10 µM unless noted", "values": [{"smiles": "N#Cc1ccc(/C=C/C(=O)c2ccccc2)cc1", "growth": "96.2% and 92.6%"}, {"smiles": "COc1ccc(COC=O)cc1", "growth": "101%"}, {"smiles": "O=[N+]([O-])c1ccc(N/N=C/C2CCCCCC2)c([N+](=O)[O-])c1", "growth": "92%"}, {"smiles": "COC(=O)C(Cc1cn(C(C)=O)c2ccccc12)P(=O)(OC)OC", "note": "(centres undefined)", "growth": "97.7%"}, {"smiles": "CCOCCC(=O)O", "growth": "103%"}, {"smiles": "Cc1ccc(N)cc1S(=O)(=O)O", "growth": "103% and 106%"}, {"smiles": "CCOC(=O)c1ccc(C(=N)N)cc1", "growth": "117%"}, {"smiles": "Cc1cc(-c2ccc(N=Nc3c(C)nn(-c4ccc(S(=O)(=O)O)cc4)c3O)c(C)c2)ccc1N=Nc1ccc(O)c(C(=O)O)c1", "growth": "95.8%"}, {"smiles": "CC(=O)c1cccc(OC(=O)c2ccccc2)c1", "growth": "91.2%"}, {"smiles": "O=C(O)/C=C/C=C/c1ccccc1", "growth": "96% and 106%"}, {"smiles": "CCOC(=N)c1ccc(C(=N)OCC)cc1", "growth": "98.4%"}, {"smiles": "CN(C)C(=N)N=C(N)N", "growth": "95.3% and 127%"}, {"smiles": "N=C(N=C(N)N)N1CCOCC1", "growth": "99.4% and 96.7%"}, {"smiles": "COc1cc([C@@H]2c3cc4c(cc3[C@H](O)[C@H]3COC(=O)[C@@H]23)OCO4)cc(OC)c1OC", "growth": "20.6% and 33%"}, {"smiles": "O=C1C=CC(=O)N1Cc1ccco1", "growth": "87.3%"}, {"smiles": "S=c1ccc2ccccc2[nH]1", "growth": "101%"}, {"smiles": "Clc1ccc(/C=C/c2ccc3ccccc3n2)cc1", "growth": "43.8% and 97.7% and 85.7%"}, {"smiles": "COc1ccc(CCl)c(C)c1OC", "growth": "98.2%"}, {"smiles": "O=C1c2ccccc2C(c2ccccc2)C1c1ccccc1", "note": "(centres undefined)", "growth": "93.5%"}, {"smiles": "COc1ccc2oc3c(ccc[n+]3C)c(=O)c2c1", "growth": "110%"}, {"smiles": "CCc1ccccc1-n1[nH]c(C)c(C=N)c1=O", "growth": "106%"}, {"smiles": "C/C=C/C(=O)OCCCCCCCCCCCC", "growth": "81.6%"}, {"smiles": "N#Cc1c[nH]n2ccnc12", "growth": "99.8%"}, {"smiles": "CCCCCc1cc[n+](CC(=O)c2ccccc2)cc1", "growth": "99.8% and 103%"}, {"smiles": "O=[N+]([O-])c1ccc(N2CCN=N2)cc1", "growth": "88.9%"}, {"smiles": "CCOc1ccc(/C=C\\C(=O)O)cc1", "growth": "101%"}, {"smiles": "O=C(c1ccc(Cl)cc1)C1C(c2ccccc2)C1[N+](=O)[O-]", "note": "(centres undefined)", "growth": "104%"}, {"smiles": "CNc1ccc(O)cc1", "growth": "103%"}, {"smiles": "O=C1c2cccnc2-c2ncccc21", "growth": "108% [100 µM]"}, {"smiles": "Cc1c(Cl)cc(Cl)c(N)c1Cl", "growth": "117%"}, {"smiles": "Cc1cc(NC(=O)NC(=O)c2ccccc2N(C)C)ccc1Oc1ncc(Br)cn1", "growth": "51.6% and 51.3%"}, {"smiles": "CC(C)(C)C1=CC(=O)C(C(C)(C)C)=CC1=O", "growth": "93.7% and 102%"}, {"smiles": "OCc1ccccc1F", "growth": "84.5%"}, {"smiles": "O=C(O)C1CSCN1", "note": "(centres undefined)", "growth": "100%"}, {"smiles": "O=[N+]([O-])c1cccc(N=Cc2ccccc2)c1", "growth": "104%"}, {"smiles": "Cc1cc(O)c(C(C)C)cc1N=O", "growth": "95.7% and 105%"}, {"smiles": "CS(=O)(=O)OCC1NC(=O)C(COS(C)(=O)=O)NC1=O", "note": "(centres undefined)", "growth": "108% and 111%"}, {"smiles": "CCCC(=O)Oc1ccc2ccccc2c1", "growth": "97%"}, {"smiles": "O=C(O)c1cccc(Br)c1", "growth": "104%"}]}]}
